proKLK7 act – activates the human kallikrein-7 zymogen; P49862; purified proKLK7, EDANS-DABCYL substrate fluorescence; 100% is mature enzyme control, 0% vehicle; activation, % at 7 µM; actives 0.9% (n = 370,000);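 active means activation above the mean of all tested compounds plus 3 SD, computed per campaign excluding outliers beyond control limits, cut at about 13% in these data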
NR3A LBD binder – modulators (binders) of human NR3A ligand-binding domain; NR3A LBD differential scanning fluorimetry, Tm shift; 0% = protein alone, 100% = glycine-bound protein; Tm shift relative to glycine control, % at 25 µM; actives 2.5% (n = 340,000); AID 1259313;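 active means melting temperature shift of at least 10% of the positive control shift, at one fixed dose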
FAS TE block – FAS thioesterase (human) inhibition. recombinant FAS-TE, OMFH fluorogenic substrate, fluorescence endpoint. P49327. inhibition, % at 15 µM. actives 0.67% (n = 360,000);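 active means compounds whose normalised, plate-corrected inhibition of enzyme fluorescence in the single-dose primary screen is 50% or more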;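 further: 0% = DMSO with enzyme and 100% = substrate without enzyme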
ADAM10 inh – ADAM10 inhibition, QFRET primary screen; inhibition, % at 7 µM; recombinant ADAM10, EDANS/DABCYL FRET peptide cleavage, 3 h; AID 720582; O14672; actives 0.62% (n = 370,000);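 active means inhibition above a per-campaign cutoff equal to the mean of compounds falling between control-based bounds plus 3 SD, cut at about 20% in these data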;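 further: 0% = DMSO wells while the 100% control is not disclosed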
Target sequence (O14672 214-748 limits assumed): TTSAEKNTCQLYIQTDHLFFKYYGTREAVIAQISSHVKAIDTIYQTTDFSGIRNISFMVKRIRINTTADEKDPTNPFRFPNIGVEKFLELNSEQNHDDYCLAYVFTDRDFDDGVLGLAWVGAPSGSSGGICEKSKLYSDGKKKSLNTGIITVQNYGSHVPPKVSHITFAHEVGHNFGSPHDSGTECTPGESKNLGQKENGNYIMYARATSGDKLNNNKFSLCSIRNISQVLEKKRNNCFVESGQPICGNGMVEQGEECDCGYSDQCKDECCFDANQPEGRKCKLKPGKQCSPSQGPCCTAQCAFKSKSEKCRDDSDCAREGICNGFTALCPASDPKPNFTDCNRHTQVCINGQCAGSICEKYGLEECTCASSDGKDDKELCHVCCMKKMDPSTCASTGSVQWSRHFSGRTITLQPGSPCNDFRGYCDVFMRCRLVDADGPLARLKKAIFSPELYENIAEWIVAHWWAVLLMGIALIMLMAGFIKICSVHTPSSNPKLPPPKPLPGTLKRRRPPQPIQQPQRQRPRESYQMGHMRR
ADAM17 inh – inhibits human ADAM17; P78536; recombinant ADAM17, EDANS/DABCYL FRET peptide cleavage; inhibition, % at 6.95 µM; actives 0.83% (n = 370,000);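 active means inhibition above the mean of compounds lying between control limits plus 3 SD, set per campaign, cut at about 8.5% in these data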;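 further: 0% = DMSO-only wells as the low control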
KLK7 act conf – proKLK7 activation, confirmation; shares compounds with proKLK7 act; purified proKLK7, EDANS-DABCYL substrate fluorescence; scaled: vehicle 0, mature enzyme 100; activation, % at 7 µM; actives 68% (n = 3,200); AID 686949;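 active means activation, as change over the incubation, above the mean of all tested compounds plus 3 SD, cut at about 13% in these data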
EDANS interfere – fluorescence interference counter-screen for KLK7 activators; shares compounds with proKLK7 act; AID 686952; activation, % at 7 µM; actives 80% (n = 3,200); EDANS-DABCYL substrate fluorescence interference, no enzyme, 4 h; solvent 0%, active enzyme control 100%;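 active means activation above the all-compound mean plus 3 SD, ignoring values outside control-based bounds, cut at about 4.8% in these data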;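 further: value is the 4 h activation minus the activation read at time zero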
K7 EDANS ctr – EDANS fluorescence interference in dose response, no enzyme | EDANS-DABCYL peptide fluorescence interference | EC50, µM | actives 20% (n = 250) | AID 720493 | shares compounds with proKLK7 act;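 active means compounds that raise the fluorescence signal in this interference counterscreen, with EC50 at or below 10 µM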;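 further: intact quenched peptide substrate alone read at 355 nm excitation and 520 nm emission; signal is fluorescence gain from T0 to T4 after four hours at room temperature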
Starred values were filed as active, the others as inactive; i = inactive; x = not tested or not shown. Shown are actives, neighbours in structure and some others; about 4.6% of the full set was active somewhere.

SMILES	proKLK7 act	NR3A LBD binder	FAS TE block	ADAM10 inh	ADAM17 inh	KLK7 act conf	EDANS interfere	others
O=C(c1ccc(Cl)cc1)c1cc([N+](=O)[O-])ccc1N1CCOCC1	0	6	41	5	3	x	x
N#Cc1c(N(CCO)CCO)nc(N)c2c(N)nc3c(c12)CC(=O)N3CC1CCCO1 (stereo unspecified)	30*	-1	-5	-212	-72	43*	49*
O=S(=O)(c1ccccc1)N1CCN(S(=O)(=O)c2ccc(F)cc2)CC1	0	-1	-4	4	-5	x	x
O=S1(=O)CC2c3ccccc3CN2CN1C1CCCC1 (stereo unspecified)	0	x	x	4	2	x	x
CCOC(=O)N(C)[C@H]1C[C@H]2c3[nH]c4ccccc4c3CCN2C(=O)[C@H]1[C@H](C)O	50*	x	x	i	i	8	5.9*
CCOc1ccc(-c2cc(C(=O)N3CCC(C)CC3)c3ccccc3n2)cc1	-20	-1	12	-98	-27	x	x
CCOP(=O)(OCC)C(NC(=O)c1cccs1)C(F)(F)F (stereo unspecified)	167*	1	-10	-195	-54	241*	247*
CCC(C(=O)NCc1ccco1)N(C(=O)CNS(=O)(=O)c1ccccc1)C1CCCCC1 (stereo unspecified)	0	-1	-1	-7	-1	x	x
C=C(C)Cn1c2ccc(NC(=O)NCc3ccccc3)cc2c(=O)n1C	28*	x	2	i	i	32*	26*	K7 EDANS ctr=>70
Cc1ccc2cc3cc(C(=O)NC4CCCCC4)oc3nc2c1	-3	-3	10	-281	-77	x	x
COC(=O)[C@]12C[C@H](CC(=O)N3CCN(C(=O)C4CC4)CC3)C(=O)N(Cc3cccc4ccccc34)C1=C[C@H](C1CCCC1)O[C@@H]2C	0	x	x	3	-1	x	x
CCOC(=O)c1cc2c(=O)n3cccc(C)c3nc2n(Cc2ccco2)c1=NC(=O)c1ccc(C)cc1	x	-2	-6	x	x	x	x
Cc1cccn2c(=O)c3cc(C(=O)N4c5ccccc5CC4C)n(C)c3nc12 (stereo unspecified)	-1	-8	2	-22	-9	x	x
O=C(Nc1cccc(OC(F)(F)F)c1)C1Cc2c(-c3ccc4c(c3)OCO4)ccnc2O1 (stereo unspecified)	-1	x	22	-1	3	x	x
COC(=O)c1cc(NC(=O)CN(c2ccccc2OC)S(=O)(=O)c2ccccc2)ccc1Cl	0	-7	18	12	8	x	x
Cn1c(=O)c2cc(NC(=O)CC(C)(C)C)ccc2n1-c1ccccc1F	15*	x	-9	i	-450	-6	-16
COc1cccc2cccc(/C=N/n3cnnc3)c12	15*	-1	-5	-98	-33	15*	10*	K7 EDANS ctr=>70
COc1ccc(/C=C/c2cc(C(=O)O)c3ccccc3n2)cc1	13*	1	-6	-104	-31	72*	72*
Oc1cc(O)cc(C=Cc2ccc(O)c(O)c2)c1	-135	x	x	-140	-48	x	x
COc1ccccc1-c1c(C)oc2c(CN3CCN(C)CC3)c(O)ccc2c1=O	62*	-1	-9	i	i	60*	74*
COc1ccc2c(C)c(CC(=O)N3CCN(C(=O)C4COc5ccccc5O4)CC3)c(=O)oc2c1 (stereo unspecified)	3	0	5	i	-454	x	x
CN(C)c1c(-c2ccccc2)cc(-c2ccccc2)[nH]c1=O	16*	x	8	-43	-22	2	4.9*
O=C(O)c1ccc(N2N=C(c3ccccc3)CC2c2ccccc2)cc1 (stereo unspecified)	64*	4	9	i	i	64*	75*
CCN(CC)Cc1c(O)ccc2c(C)c(CC(=O)OC)c(=O)oc12	58*	1	-7	i	i	65*	67*
CNC[C@@H]1OCc2cnnn2CCCC(=O)N([C@@H](C)CO)C[C@H]1C	0	x	x	-8	-4	x	x
SMILES	proKLK7 act	NR3A LBD binder	FAS TE block	ADAM10 inh	ADAM17 inh	KLK7 act conf	EDANS interfere	others
C[C@@H]1ON(C)[C@H]2C[C@H]3c4cc(-c5cc6ccccc6o5)ccc4CCN3C[C@@H]12	3	x	x	-204	-50	x	x
CCN(CC)C(=O)Cn1nc(Cc2ccncc2)c2ccccc2c1=O	0	x	x	-2	-1	x	x
CCCCCC(=O)NC1CCCCN(Cc2ccc(Cl)cc2)C1=O (stereo unspecified)	1	x	x	-6	-5	x	x
Cc1ccc(Sc2cc(NCCCO)c([N+](=O)[O-])c3nonc23)cc1	0	-1	26	0	-1	x	x
CC(=O)OC12CCCN(C1)/C(=C/c1cccnc1)C2 (stereo unspecified)	0	x	x	-6	-3	x	x
Nc1ccc2c(c1)[nH]c(=O)c1ccccc12	38*	3	0	i	-301	49*	47*
CCOc1nc(N=C(N)N)nc2c(C)cccc12	21*	-2	-14	-229	-82	12	17*
Cc1ccc2nc(-c3cccc(Br)c3)c(Cc3ccsc3)n2c1	0	x	x	-30	-6	x	x
Cc1cc(C)[n+](-c2ccc(F)cc2)c2[nH]c(=O)[nH]c(=O)c12	38*	-2	-8	i	i	63*	68*
CCN(CC)CCNC(=O)c1cc(-c2ccco2)nc2ccccc12	60*	-3	-5	i	i	57*	73*
C=CCN(CC=C)Cc1c(O)ccc2c(=O)c(-c3ccccc3)coc12	38*	-1	-2	i	-223	26*	29*
Cc1[nH]nc2c1C(c1ccsc1)C1=C(CC(C)(C)CC1=O)N2 (stereo unspecified)	14*	-2	-1	i	-215	13*	17*
CCn1cc(-c2ccnc3cc(C(=O)O)nn23)c(C)n1	27*	0	-10	i	-464	73*	75*
Cc1cc(NC(=O)Cc2c(C)[nH]c3ccccc23)ccc1Oc1cccnc1	-2	x	x	-34	-15	x	x
CCOC(=O)CNC(=O)CSc1nc(C)cc(C)c1C#N	2	-3	3	-7	-4	x	x
CNc1cncc(-c2ccccc2CO)n1	26*	x	-7	i	i	12	15*
CC1Nc2ccccc2C(=O)N1NS(C)(=O)=O (stereo unspecified)	61*	3	0	i	-238	26*	22*
O=C(NCc1ccco1)O[C@H]1CC[C@@]23CCCN2C(=O)CCC[C@H]3C1	x	x	x	-8	-5	x	x
Cn1c(C(=O)O)cc2c(=O)n3ccccc3nc21	58*	-1	-4	i	i	71*	79*
N=c1c(C(=O)NCc2ccccc2)cc2c(=O)n3ccccc3nc2n1CCCN1CCOCC1	13*	0	-12	i	-350	2	3
Cc1nc2nc(N)nc(OCc3ccccc3)c2nc1C	59*	0	-1	i	i	75*	80*
